Source: PubChem BioAssay
PGE2 EP2 inh: inhibitors of human EP2 prostaglandin E2 receptor; P43116; C6 glioma cells expressing human EP2, cAMP TR-FRET; cells stimulated with saturating PGE2; inhibition, % at 25 µM; actives 0.52% (n = 260,000);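 active = percent inhibition above 40 after rounding to a whole number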;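 also: rat C6 glioma host cells with rolipram phosphodiesterase inhibitor present; the protocol text gives 20 µM as final concentration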
Target sequence (P43116 whole entry, looked up): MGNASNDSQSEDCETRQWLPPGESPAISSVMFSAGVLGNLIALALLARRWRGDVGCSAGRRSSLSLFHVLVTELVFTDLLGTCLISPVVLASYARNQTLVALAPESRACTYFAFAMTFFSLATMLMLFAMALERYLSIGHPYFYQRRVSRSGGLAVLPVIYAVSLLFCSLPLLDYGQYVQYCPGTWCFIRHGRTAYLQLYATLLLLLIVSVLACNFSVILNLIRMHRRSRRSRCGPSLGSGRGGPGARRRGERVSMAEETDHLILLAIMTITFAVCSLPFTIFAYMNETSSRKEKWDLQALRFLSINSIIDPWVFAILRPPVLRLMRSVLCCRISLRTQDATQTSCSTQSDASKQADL
Furin inhibitor: inhibitors of human furin | P09958 | purified furin, fluorogenic substrate cleavage | inhibition, % at 20 µM or 30 µM | actives 0.061% (n = 220,000); in the data active = inhibition above about 25%
Wee1 degr inh: human Wee1 degradation inhibition, primary screen; HeLa Luc-Wee1K328M stability, luciferase luminescence; 100% = proteasome inhibitor MG132 effect; reporter increase, % at 5 µM; P30291; AID 1321; actives 1.2% (n = 220,000);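 active = activation above the mean of all tested compounds plus 3 SD, set per screening run, cut at about 8.8% in these data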;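 also: cells exposed to compound for 20 h before luminescence read; 0% = DMSO alone and 100% = MG132 at 30 µM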
HSV replic up: HSV replication enhancement; HSV replication augmentation in cells, fold increase; maximum fold increase; actives 0.005% (n = 220,000); AID 1956; in the data active = maximum fold increase above about 1.5; tested in PC3 cells
NCF1 inh: p47phox (human) inhibition; P14598; AID 1274; inhibition, % at 24.7 µM; p47phox/p22phox peptide binding, fluorescence polarization, 2 h; actives 0.53% (n = 220,000);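 active = inhibition above about 30%, limit read from the data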;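 also: 0% = p47phox with labelled peptide and 100% = labelled peptide alone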
EP2 modulator: EP2 receptor (human) modulation. P43116. EP2-expressing cells, cAMP HTRF FRET, PGE2 co-stimulation. induction, % at 25 µM. actives 0.83% (n = 260,000);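 active = compounds whose cAMP rise, as percent of the full-agonist control response, exceeds 60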;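 also: rat C6 glioma line stably carrying human EP2 under a CMV promoter; the protocol text gives 20 µM as final concentration; 100% = response of wells given 1 µM PGE2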
Active calls of the source: *; i = inactive; x = not tested or not shown; ! = not active in a repeat. A selection: hits, their analogues and other compounds. The true share with any hit is near 2.8%.

SMILES	PGE2 EP2 inh	Furin inhibitor	Wee1 degr inh	HSV replic up	NCF1 inh	EP2 modulator
CC(C)OC(=O)c1cccc2c1C(=O)c1ccccc1-2	13.5	-2.1	1.9	i	49.8*	32.6
C[C@@]12CC[C@H]3c4ccc(O)cc4CC[C@@H]3[C@H]1CC[C@H]2OC(=O)CCc1ccccc1	41.8*	x	x	x	x	22.5
Cc1ccc(NC(=O)CN2C(=O)/C(=C3\SC(=S)N(C4CCS(=O)(=O)C4)C3=O)c3ccccc32)cc1 (centres undefined)	8.2	-13.1	0.9	i	76.4*	4.8
COc1ccccc1N(CC(=O)N/N=C/c1ccc(C(=O)O)cc1)S(=O)(=O)c1ccc(C)cc1	8.3	-15.6	9.0*	i	-5.6	-2.0
CS(=O)(=O)c1cncnc1C1CCCN(C(=O)Cc2ccc3c(c2)OCO3)C1 (centres undefined)	x	x	x	x	x	-3.9
COc1ccc(/C=N/NC(=O)COc2cccc3cccnc23)cc1OC	2.6	-10.8	-1.9	i	-11.3	-51.0
CC(C)Oc1ccc(-c2nn(-c3ccccc3)cc2/C=c2\sc3ncnn3c2=O)cc1	x	-21.0	10.2*	x	-54.1	-3.7
Cn1c(SCC(=O)Nc2cccc(Cl)c2Cl)nnc1-c1ccco1	6.9	x	x	x	x	-25.9
CC1=CC(=O)C(C(C)C)=C/C1=N/OS(=O)(=O)c1ccccc1	12.6	-1.5	-0.7	i	-12.9	-19.5
C[N+](C)(C)CCC(=O)c1cccc2ccccc12	106.3*	x	x	x	x	-11.0
Cc1nn(Cc2ccccc2)c(C)c1C(=O)NCCN1C(=O)S/C(=C\c2ccccc2)C1=O	7.7	-2.5	-2.7	i	30.2*	2.3
COc1cc(C)c(-c2[nH]ncc2-c2csc(C)n2)c(O)c1	6.4	-15.6	2.4	i	-9.2	-6.5
Cc1ccc(NC(=O)CN2C(=O)NC3(CCCc4ccccc43)C2=O)cc1S(=O)(=O)N1CCOCC1 (centres undefined)	9.2	-16.2	-1.0	i	40.0*	-34.5
CC(=O)c1ccc(NC(=S)N(CCCN(C)C)Cc2ccccc2)cc1	128.2*	-20.0	7.8	i	1.5	-10.2
CCOc1ccc(C(=O)NC(=S)Nc2cccc(S(=O)(=O)NC3=NCCC3)c2)cc1	3.5	-19.8	9.5*	i	-2.4	-26.7
COC(=O)COc1ccc(S(=O)(=O)NCC2CCCO2)cc1Cl (centres undefined)	8.8	31.4*	2.5	i	-2.8	2.7
Cc1cccc(NC(=O)COc2cccc(C)c2C)n1	8.8	x	x	x	x	-6.5
CCCCCN=C(N)N/N=C/c1c[nH]c2ccc(OC)cc12	136.3*!	x	x	i	x	15.3
O=S(=O)(c1ccccc1)N1CCN(c2nnc(-c3ccccc3)c3ccccc23)CC1	5.6	-5.8	9.5*	i	2.8	-22.2
O=C(NC1CCCC1)c1nc2ncccn2n1	3.8	x	x	x	x	6.4
O[C@@H]1CN(Cc2ccc(F)cc2)CC[C@H]1NCc1ccccn1	5.0	x	x	x	x	-29.5
CC1=C2C(N)=C(C(=O)Nc3ccccc3)SC2NC(C(F)(F)F)=C1 (centres undefined)	11.1	x	x	x	x	13.5
C=C(C)C(=O)Nc1cccc(C2=NOC3(C2)C[C@@H](C(N)=O)N(C(=O)c2ccc(Cl)cc2)C3)c1 (some centres undefined)	8.6	-17.3	x	i	-12.4	-8.9
Fc1ccc(-c2cc3nc4c(c(N5CCOCC5)n3n2)CCCC4)cc1	7.6	-12.6	2.1	i	-17.3	74.2*!
Cc1cccc(NC(=O)COC(=O)c2cc3ccccc3oc2=O)c1	8.3	-16.4	8.9*	i	-1.9	-8.3
SMILES	PGE2 EP2 inh	Furin inhibitor	Wee1 degr inh	HSV replic up	NCF1 inh	EP2 modulator
Cc1ccc(Nc2nc(-c3sc(NC(=O)c4cccc(Cl)c4)nc3C)cs2)cc1	30.3	-8.0	2.3	i	-28.4	22.1
CC(NCCN(C)C)C(=O)NCC1CCCO1 (centres undefined)	8.0	x	x	x	x	5.4
Oc1ccc2ccccc2c1N=Nc1ccc(F)cc1	6.2	-24.5	22.1*!	i	-174.8	8.1
N#CCSc1nnc(-c2ccccc2O)n1Cc1ccccc1	4.9	-20.8	11.3*	i	1.4	15.6
COC(=O)c1sc2nc3cc(C)cc(C)c3cc2c1N	14.3	x	x	x	x	-23.9
COc1ccc(-c2nnc(SCC(=O)Nc3ccc(C)cc3)n2C)cc1	9.4	-23.0	9.8*	i	-9.0	26.0
O=S(=O)(c1cnc[nH]1)N1CCCCCC1	14.1	-25.7	12.9*	i	-6.4	15.4
Nc1ccc(Br)c2c1C(=O)c1ccccc1C2=O	7.2	-18.1	-2.1	i	36.8*	18.4
COc1ccccc1C1(O)CCCN(C(=O)COc2ccc3nsnc3c2)C1 (centres undefined)	55.1*	x	x	x	x	-60.2
CCc1ccc2[nH]c(=O)c(CN(CC3CCCO3)C(=S)NC3CCCCC3)cc2c1 (centres undefined)	9.7	x	x	x	x	81.5*
CCOC(=O)c1c(NC(=O)CNCC(O)CO)sc(C)c1C (centres undefined)	22.2	-13.1	0.7	i	-11.1	6.5
CCN1CCN(C(c2cccs2)C(C)NS(=O)(=O)c2ccc(C)cc2)CC1 (centres undefined)	3.4	-14.4	-0.9	i	-2.9	-4.9
Cc1ccc(NS(=O)(=O)c2ccc(C(=O)NCC3CCCO3)cc2)cc1 (centres undefined)	0.3	-6.7	10.7*	i	-3.0	-26.8
c1ccc2[nH]c(NC3=NCCC3)nc2c1	7.4	-24.7	0.3	i	-13.6	11.5
CN(C)c1ccc(CN(CCCn2ccnc2)Cc2ccsc2)cc1	2.2	x	x	x	x	-15.3
CC(=O)Nc1cccc(/C(C)=N/NC(=O)c2ccc(O)cc2)c1	6.6	-32.9	10.1*	i	-9.2	13.5
O=C(c1ccccc1)c1c2c(cc3sc4ccccc4[n+]13)-c1cccc3cccc-2c13	-0.6	15.8	-2.3	x	1.3	-0.3
O=C(CSc1nc2ccccc2s1)CSc1nc2ccccc2s1	10.4	-13.8	1.1	i	-11.9	-31.5
CC(=O)c1ccc(N2CCN(CC(=O)Nc3ccc(Br)cc3)CC2)cc1	4.0	x	x	x	x	-68.1
CC(Oc1ccc(F)cc1)C(=O)Nc1ccc2ccccc2c1 (centres undefined)	9.6	-10.4	1.2	i	-0.2	-5.8
COc1ccc2nc(/N=C/c3c(C)[nH]n(-c4ccc(C)cc4)c3=O)sc2c1	4.1	-2.5	-2.3	i	33.9*	-12.5
CCc1ccc2[nH]c(=O)c(CN(CC3CCCO3)C(=S)NCc3ccco3)cc2c1 (centres undefined)	6.3	-10.0	0.3	i	-7.2	-22.9
C=CCn1c(SCc2ccc(F)cc2)nc2c1c(=O)[nH]c(=O)n2C	10.4	-0.5	-0.5	i	-5.4	6.8
COc1cc2c(cc1O)[C@@H](c1cc(O)c(O)c(OC)c1)[C@](O)(C(=O)O)[C@@H](CO)[C@@H]2O	53.7*	x	x	x	x	7.2
CCCC(c1nnnn1Cc1ccccc1)N(Cc1cc2cccc(C)c2[nH]c1=O)C1CCCC1 (centres undefined)	10.4	x	x	x	x	24.5
COc1ccc(C)cc1NC(=O)c1cc2c(CO)cnc(C)c2oc1=N	15.9	-6.4	9.2*	i	4.1	-1.4
COc1ccc(CNc2ccc(Br)cc2)cc1	5.4	-16.6	10.4*	i	-18.8	10.7
